According to PubChem BioAssay (NCATS):
Inconclusive results are not listed. Active and inactive are the calls of the source. Calls follow the shape of the dose curve; as a rule, active = well fitted inhibition curve with a large enough effect; inconclusive = small, poorly fitted or top-dose-only effect; inactive = no such curve, though single readings can be large or run the other way.

assay: qHTS for Inhibitors of ATXN expression: Validation (AID 588378); settings: cell-based ATXN2 expression reporter assay, luminescence; series mostly up to 57.1 µM; activity change, negative = inhibition: at the top concentration; also: nearly all actives have a fitted effect of over 75% in size
Text: Spinocerebellar ataxia type 2 (SCA2) is a multisystem neurodegenerative disease caused by a dominantly-acting mutation leading to expansion of a polyQ domain in the ataxin-2 protein (ATXN2). SCA2 patients develop progressive ataxia and later lose function in other neuronal systems. Prominent parkinsonian signs develop in some patients. Similar to many neurodegenerative disorders, no symptomatic or disease-modifying treatments are known.
The primary objective of project is to identify compounds inhibiting ATXN2 expression and to test them for efficacy in SCA2 mouse models. To this end, in a collaboration between Dr. Daniel Scoles and scientists at NCGC, a cell-based assay adapted to high-throughput screening has been developed to screen the NIH Molecular Libraries Small Molecule Repository (MLSMR).
NIH Chemical Genomics Center [NCGC]
NIH Molecular Libraries Probe Centers Network [MLPCN]
Assay Submitter (PI): Stefan Pulst and Daniel Scoles, University of Utah
4 ul of HEK293-ATXN2-FFLuc cell suspension (TBD cells/microL in phenol-red free DMEM) are dispensed into Greiner white solid bottom 1536-well assay plates, yielding a final well density of TBD cells/well. Plates are incubated for 2 hrs at 37 degrees C in 5% humidified CO2 to allow cell attachment. Compounds are then transferred via Kalypsys pin tool equipped with 1536-pin array (10nl slotted pins, V&P Scientific, San Diego, CA). In addition, duplicate serial dilutions of the control compounds ChemBridge 5553825, a previously identified ATXN2 expression inhibitor, and a known luciferase inhibitor, are pin-transferred. After incubation at 37 degrees C in 5% humidified CO2 for 24 hrs, CellTiter-Fluor reagent (1 ul) (Promega, Madison, WI) is then added and plates are incubated for 30 minutes, before being transferred to a ViewLux high-throughput CCD imager (PerkinElmer), wherein single end-point fluorescence measurements are acquired using the 405 nm excitation/525 nm emission filter set to assess cell viability. Next, Bright-Glo luciferase substrate detection reagent (3 ul) (Promega, Madison, WI) is added to each well and incubated for an additional 5 minutes. Luminescence is then measured on the ViewLux imager equipped with a clear emission filter using a 2 sec exposure.
% is scaled to controls: 0 for no effect and ±100 for the full control effect.

Structure (SMILES)	activity change, negative = inhibition
CN(C)CC[C@@H](c1ccc(Br)cc1)c1ccccn1	-25.3% (inactive)
C[C@]12CCC(=O)C=C1CC[C@@H]1[C@@H]2C(=O)C[C@@]2(C)[C@H]1CC[C@]2(O)C(=O)CO	-12.7% (inactive)
c1cnc(N2CCN(Cc3ccc4c(c3)OCO4)CC2)nc1	10.3% (inactive)
Cc1nc2c([nH]1)c(=O)n(C)c(=O)n2Cc1ccco1	-1.48% (inactive)
Cc1cc(C)c(/C=C2\C(=O)Nc3ccccc32)[nH]1	-3.75% (inactive)
CCN(Cc1ccncc1)C(=O)C(CO)c1ccccc1 (stereo not given)	10.7% (inactive)
CCN(CC)CC(=O)Nc1c(C)cccc1C	-0.206% (inactive)
COC(=O)[C@H]1[C@H]2C[C@@H]3c4[nH]c5cc(OC)ccc5c4CCN3C[C@H]2C[C@@H](OC(=O)c2cc(OC)c(OC)c(OC)c2)[C@@H]1OC	-2.34% (inactive)
O=c1[nH]c(=O)n([C@H]2C[C@H](O)[C@@H](CO)O2)cc1Br	-7.62% (inactive)
COc1cc(C(=O)OCCCN2CCCN(CCCOC(=O)c3cc(OC)c(OC)c(OC)c3)CC2)cc(OC)c1OC	-16.6% (inactive)
Nc1c2c(nc3ccccc13)CCCC2O (stereo not given)	-7.89% (inactive)
NC(=O)c1cn(Cc2c(F)cccc2F)nn1	-8.34% (inactive)
CSc1ccc(C(=O)c2[nH]c(=O)[nH]c2C)cc1	17.1% (inactive)
Cc1scc2c1N(C(=O)CN1CCN(C)CC1)c1ccccc1NC2=O	11.2% (inactive)
C[C@H](CS)C(=O)N1CCC[C@H]1C(=O)O	-14.3% (inactive)
CN(C)CCOC(=O)COc1ccc(Cl)cc1	11.5% (inactive)
COCCOC(=O)C1=C(C)NC(C)=C(C(=O)OC(C)C)C1c1cccc([N+](=O)[O-])c1 (stereo not given)	-14.5% (inactive)
C[N+](C)(C)CCOC(=O)CCC(=O)OCC[N+](C)(C)C	8.41% (inactive)
CCOC(=O)C1=C(C)NC(C)=C(C(=O)OC)C1c1cccc([N+](=O)[O-])c1 (stereo not given)	-27.9% (inactive)
CCO/C([O-])=N/c1c[n+](N2CCOCC2)no1	10.6% (inactive)

Structure (SMILES)	activity change, negative = inhibition
C(=C\c1ccccc1)/CN1CCN(C(c2ccccc2)c2ccccc2)CC1	2.38% (inactive)
CCCN(CCC)C(=O)C(CCC(=O)O)NC(=O)c1ccccc1 (stereo not given)	-7.7% (inactive)
CCCCCN(CCCCC)C(=O)C(CCC(=O)O)NC(=O)c1ccc(Cl)c(Cl)c1 (stereo not given)	-16.6% (inactive)
CCn1ccnc1CC1COc2ccccc2O1 (stereo not given)	14.4% (inactive)
NS(=O)(=O)c1cc2c(cc1Cl)NC(C1CC3C=CC1C3)NS2(=O)=O (stereo not given)	3.78% (inactive)
O=C(O)CN(CCOCCOCCN(CC(=O)O)CC(=O)O)CC(=O)O	-11% (inactive)
Cc1nnc(SCC2=C(C(=O)O)N3C(=O)[C@@H](NC(=O)Cn4cnnn4)[C@H]3SC2)s1	0.92% (inactive)
CC(=O)OC(C)C[N+](C)(C)C (stereo not given)	5.97% (inactive)
O=C(CCNNC(=O)c1ccncc1)NCc1ccccc1	-8.88% (inactive)
CN/C(=C\[N+](=O)[O-])NCCSCc1ccc(CN(C)C)o1	7.51% (inactive)
NCCCNCCSP(=O)(O)O	3.27% (inactive)
CCN1CCc2nc(N)oc2CC1	3.77% (inactive)
COc1ccc2c(c1OC)C(=O)O[C@@H]2[C@H]1c2c(cc3c(c2OC)OCO3)CCN1C	-18.8% (inactive)
O=C(O)CN(CCN(CC(=O)O)CC(=O)O)CCN(CC(=O)O)CC(=O)O	-17.3% (inactive)
COc1cc(Cc2cnc(N)nc2N)cc(OC)c1OC	14.8% (inactive)
CN(C)C(=O)Oc1cccc([N+](C)(C)C)c1	12.8% (inactive)
CC(N=C(NC#N)Nc1ccncc1)C(C)(C)C (stereo not given)	3.9% (inactive)
c1ccc2c(c1)CCCC2C1=NCCN1 (stereo not given)	-7.05% (inactive)
CN(C(=O)CCCOc1ccc2[nH]c(=O)ccc2c1)C1CCCCC1	-0.108% (inactive)
CO[C@@]1(NC(=O)CSCC#N)C(=O)N2C(C(=O)O)=C(CSc3nnnn3C)CS[C@@H]21	1.23% (inactive)
